Data as given in the supplement of paper PMC3334620.
Whole data set: some 33,000 sequences, median “E-score (-0.5 to 0.5)” near -0.035, cut for the highest 2% near 0.34. What follows is part of a selection rich in the highest values, with near analogues and random picks from the rest.

These sequences were tested against T1, Mot3 (UniProt P54785) (assay: PBM E-score (8-mer binding enrichment) (E-score (-0.5 to 0.5)); higher = stronger / more preferred TF binding). Conditions: protein concentration: 200 nM; construct: GST-full length.
T1 sequence: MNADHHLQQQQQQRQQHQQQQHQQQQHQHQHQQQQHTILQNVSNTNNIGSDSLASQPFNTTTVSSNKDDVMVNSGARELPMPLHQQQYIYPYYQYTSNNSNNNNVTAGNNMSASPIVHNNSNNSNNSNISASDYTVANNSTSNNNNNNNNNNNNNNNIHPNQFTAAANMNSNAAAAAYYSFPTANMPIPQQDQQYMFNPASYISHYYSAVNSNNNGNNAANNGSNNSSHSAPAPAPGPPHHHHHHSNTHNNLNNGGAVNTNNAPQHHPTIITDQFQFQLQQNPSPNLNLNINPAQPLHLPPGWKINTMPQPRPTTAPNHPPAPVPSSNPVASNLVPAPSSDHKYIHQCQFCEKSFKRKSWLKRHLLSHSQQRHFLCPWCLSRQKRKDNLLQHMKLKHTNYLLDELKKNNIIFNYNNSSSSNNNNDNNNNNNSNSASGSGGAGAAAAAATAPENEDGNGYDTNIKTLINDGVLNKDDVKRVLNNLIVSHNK
Method in brief: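 Bound GST-tagged yeast transcription factors, applied at about 100-200 nM to double-stranded universal all-10-mer Agilent arrays, were detected with fluorescent anti-GST. Scans were normalised with masliner. A modified Wilcoxon-Mann-Whitney statistic, the E-score, was assigned to each ungapped eight-base word pooled with its reverse complement by the Universal PBM Analysis Suite.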

Sequence | PBM E-score
CCACGGTA | -0.191
CAACTGAA | 0.0709
ACTTTTCC | 0.0601
ATTCACTA | 0.124
ACCTCTCC | -0.144
ATGTATAA | 0.256
CCGGTGCG | -0.0852
AGGCAGCC | 0.317
GCCCGATA | -0.181
AATGTTGT | 0.223
GAGGTAAA | 0.0852
GTCGTGCA | 0.0491
AATAAGTA | 0.124
ATACCTAC | 0.156
AGGGCAAA | -0.0247
ACTGTGTC | 0.112
CAGGTGCA | 0.0796
CCACGGTC | -0.385
AACTCTCT | -0.19
TTAGGGAA | 0.0178
CGTTAACA | 0.244
CTCAGGGC | -0.29

Sequence | PBM E-score
AAATGCAC | 0.0764
ACCATCAA | -0.0603
ACATCGGG | -0.13
CGTGCTAG | -0.0215
CGCTAACG | -0.0607
CCTGTGTC | 0.194
GTAGGAAA | 0.429
AAGACATC | -0.0992
GGCTAACC | 0.0149
AGCAGGAC | -0.096
TACGCGAA | 0.221
AATACATG | 0.413
CACAGGAA | 0.385
GACATACA | 0.218
GTATCGTA | 0.197
CAGACAAC | 0.00587
ACGGTACT | -0.207
CCTAGGCC | -0.0992
CATTAACA | 0.299
AGTAGGCA | 0.481
CGGAACAC | 0.0144
ACAGGTAA | 0.39

Sequence | PBM E-score
CCATACTC | -0.245
CTTGTTAA | 0.355
AATTTTAC | 0.222
AAGGCGCT | 0.353
ATTACCTG | 0.336
ACAACAAT | 0.182
GGGAAACC | -0.00353
CGTTTACC | 0.0878
ATTACAAA | 0.347
CATATGTA | 0.318
ATAGGCAG | 0.234
GGAAGGGA | -0.292
GCGACGAA | -0.154
AGGTACAA | 0.363
AACAGAAG | 0.0357
CCGGAAAG | -0.215
AGGGACCA | -0.201
CGAAGGAG | -0.225
AGTGTAGA | 0.151
GACATGCA | 0.203
AGGAACTG | 0.413
TGCCTCAA | 0.365

Sequence | PBM E-score
ATAGTGCA | 0.134
CCAACCAC | 0.083
AATCTCTA | -0.0669
CACTTTGG | -0.0925
TGGAAAAA | 0.0684
ACACGGTC | 0.349
ACATGCCC | 0.21
CTCTGTGC | 0.00777
ACAAAGGG | -0.0152
CACAGGAC | -0.175
ACTTTCCG | -0.182
AAGGCTAT | -0.0295
CGCCTGCA | 0.23
AAGGAAAG | 0.441
AGGCACTA | 0.484
ACATGTGA | 0.225
AACAGGAT | 0.0971
TATGTCAA | 0.363
ATACACCA | 0.129
CGAGGAAC | 0.285
AAATGTAG | 0.151
CTACAGGC | 0.354

Sequence | PBM E-score
AAACATGC | 0.288
CTAGGCAG | -0.0742
ATTGTAAA | 0.3
AACACGCA | 0.326
ACCCTTTG | -0.147
ACTACATG | 0.362
ATATGTAA | 0.346
CGTGTAGA | 0.414
ATGCCTTC | 0.36
AACATGCA | 0.324
CTGCCTGC | 0.336
CTGAGCCC | -0.191
ACTTACAC | 0.217
AGCACCTA | 0.199
AACAGGCG | 0.167
GGGCTAAA | -0.189
ATGAACTG | 0.0964
CCATCTAG | -0.0951
CGCTGAAA | 0.0848
ACACCTTG | 0.193
GTACCTAA | 0.374
ACAACGGC | -0.0371
